Test results: the antibiotic and cytotoxicity screens of Wong et al. (2023)
Screen size: about 39,000 compounds; about 3,300 (8.5%) were called active. This is one part of a sample in which actives are shown more often than they occur.

test system: HepG2; experiment: cytotoxicity call (relative viability < 0.9); conditions: 10 µM

SMILES | cytotoxicity call
C[C@@H]1CCCCO[C@H](CN(C)C(=O)NC2CCCCC2)[C@@H](C)CN([C@@H](C)CO)C(=O)c2cc(NS(=O)(=O)c3cccs3)ccc2O1 | inactive
CCc1nn(C)c2c(=O)c(=O)c2n(C)[nH]1 | inactive
C[C@@H]1CN([C@H](C)CO)S(=O)(=O)c2ccc(C#Cc3ccc(F)cc3)cc2O[C@@H]1CN(C)C(=O)CN(C)C | inactive
Cc1noc(C)c1S(=O)(=O)Nc1cccc2c1O[C@@H](CN(C)Cc1ccc(Oc3ccccc3)cc1)[C@@H](C)CN([C@@H](C)CO)C2=O | inactive
COc1ccccc1OC[C@@H](O)COC(N)=O | inactive
Cc1noc(C)c1S(=O)(=O)Nc1ccc2c(c1)C(=O)N([C@H](C)CO)C[C@H](C)[C@H](CN(C)C(=O)Nc1ccccc1)OCCCC[C@H](C)O2 | inactive
C[C@@H]1CN([C@@H](C)CO)C(=O)c2cc(NC(=O)Nc3ccc4c(c3)OCO4)ccc2O[C@@H](C)CCCCO[C@@H]1CN(C)Cc1ccncc1 | inactive
CS(=O)(=O)CCNCc1nc(-c2ccc3ncnc(Nc4ccc(OCc5cccc(F)c5)c(Cl)c4)c3c2)cs1 | inactive
O=C1/C(=C/c2cn(-c3ccccc3)nc2-c2ccc(OCc3ccccc3)cc2)SC(=S)N1CCS(=O)(=O)O | inactive
C[C@@H]1CN([C@@H](C)CO)C(=O)c2cccc(NC(=O)C3CC3)c2O[C@@H]1CN(C)S(=O)(=O)c1cccs1 | inactive
COc1ccc(C#Cc2ccc3c(c2)[C@]2(C(=O)N3)[C@H](C(N)=O)[C@H]3C(=O)O[C@H](c4ccccc4)[C@H](c4ccccc4)N3[C@@H]2c2ccccc2OCCO)cc1 | active
CCOC(=O)CSc1nc(=O)cn[nH]1 | inactive
COc1ccc(S(=O)(=O)N(C)C[C@H]2OCCCC[C@@H](C)Oc3ccc(NC(=O)NC4CCCCC4)cc3C(=O)N([C@@H](C)CO)C[C@H]2C)cc1 | active
COc1ccc(CN(C)C[C@@H]2OCCCC[C@@H](C)Oc3ccc(NC(=O)Nc4ccc(F)cc4)cc3C(=O)N([C@H](C)CO)C[C@@H]2C)cc1 | inactive
COc1ccc(NC(=O)N(C)C[C@H]2Oc3ccc(NS(=O)(=O)c4cn(C)cn4)cc3CC(=O)N([C@H](C)CO)C[C@H]2C)cc1 | inactive
C[C@@H]1CN([C@@H](C)CO)C(=O)c2cc(NC(=O)Nc3ccccc3)ccc2O[C@@H]1CN(C)C(=O)Nc1cccc2ccccc12 | inactive
CCOC(=O)CCc1n[nH]c(=O)[nH]c1=O | inactive
CC(C)NC(=O)N(C)C[C@@H]1OCCCC[C@@H](C)Oc2ccc(NC(=O)C3CCCCC3)cc2C(=O)N([C@H](C)CO)C[C@@H]1C | inactive
O=C(O[C@H]1[C@H](O)[C@@H](CO)O[C@H](c2c(O)cc(O)c(C(=O)c3ccc(O)cc3)c2O)[C@H]1OC(=O)c1cc(O)c(O)c(O)c1)c1cc(O)c(O)c(O)c1 | active
Cc1noc(C)c1S(=O)(=O)N(C)C[C@H]1Oc2c(NS(=O)(=O)c3cn(C)cn3)cccc2C(=O)N([C@@H](C)CO)C[C@H]1C | inactive
C[C@H]1CN([C@@H](C)CO)C(=O)c2cccc(NC(=O)c3nc4ccccc4s3)c2O[C@H]1CN(C)Cc1ccc(C(F)(F)F)cc1 | inactive
C[C@H](CO)N1C[C@H](C)[C@H](CN(C)C(=O)Nc2cccc3ccccc23)Oc2ccc(NC(=O)Nc3ccc(F)cc3)cc2CC1=O | inactive
Cc1noc(C)c1S(=O)(=O)Nc1ccc2c(c1)CC(=O)N([C@H](C)CO)C[C@@H](C)[C@H](CN(C)Cc1ccc(Oc3ccccc3)cc1)O2 | inactive

SMILES | cytotoxicity call
C[C@@H]1CN([C@H](C)CO)C(=O)c2cc(NC(=O)c3ccccc3)ccc2O[C@@H](C)CCCCO[C@H]1CN(C)S(=O)(=O)c1ccccc1 | active
COc1ccccc1C#Cc1cnc2c(c1)C(=O)N([C@@H](C)CO)C[C@@H](C)[C@H](CN(C)C(=O)c1ccc3c(c1)OCO3)O2 | inactive
C[C@H](CO)N1C[C@H](C)[C@H](CN(C)S(=O)(=O)c2ccc(Cl)cc2)Oc2ccc(NC(=O)Nc3cccc4ccccc34)cc2CC1=O | active
CC(C)NC(=O)Nc1ccc2c(c1)CC(=O)N([C@@H](C)CO)C[C@@H](C)[C@H](CN(C)S(=O)(=O)c1ccc(F)cc1)O2 | inactive
CC(C)NC(=O)N(C)C[C@@H]1OCCCC[C@H](C)Oc2ccc(NS(C)(=O)=O)cc2C(=O)N([C@H](C)CO)C[C@@H]1C | inactive
Cc1ccc(S(=O)(=O)N(C)C[C@H]2Oc3cc(C#Cc4ccccc4)ccc3S(=O)(=O)N([C@H](C)CO)C[C@@H]2C)cc1 | inactive
C[C@H](CO)N1C[C@H](C)[C@H](CN(C)Cc2cccc(O)c2)OCc2ccccc2-c2c(n(C)c3ccccc23)C1=O | inactive
Cc1noc(C)c1NC(=O)Nc1ccc2c(c1)C(=O)N([C@H](C)CO)C[C@H](C)[C@H](CN(C)S(=O)(=O)c1ccc(Cl)cc1)OCCCC[C@@H](C)O2 | inactive
COc1ccc(NC(=O)Nc2ccc3c(c2)C(=O)N([C@H](C)CO)C[C@@H](C)[C@@H](CN(C)Cc2ccc(C(F)(F)F)cc2)OCCCC[C@H](C)O3)cc1 | inactive
C[C@H]1CN([C@@H](C)CO)C(=O)c2cc(NS(=O)(=O)c3ccc(Cl)cc3)ccc2O[C@@H]1CN(C)Cc1ccc(Cl)c(Cl)c1 | active
CC(C)(C)OC(=O)C[C@@H]1CC=CC[C@H](CC(=O)NCCO)C(=O)NCCOC1=O | inactive
C[C@@H]1CN([C@H](C)CO)C(=O)Cc2cc(NC(=O)Cc3cn(C)c4ccccc34)ccc2O[C@@H]1CN(C)Cc1ccc(-c2ccccc2)cc1 | active
C[C@H](CO)N1C[C@H](C)[C@@H](CN(C)C(=O)C2CCCCC2)OCCCC[C@H](C)Oc2ccc(NC(=O)Nc3ccccc3)cc2C1=O | inactive
C[C@@H]1CN([C@H](C)CO)C(=O)c2cccc(NC(=O)Nc3cccc4ccccc34)c2O[C@@H]1CN(C)S(=O)(=O)c1cccs1 | active
Cc1ccc(S(=O)(=O)N(C)C[C@@H]2OCCCC[C@@H](C)Oc3ccc(NC(=O)NC4CCCCC4)cc3C(=O)N([C@@H](C)CO)C[C@@H]2C)cc1 | inactive
Cc1ccc(S(=O)(=O)N(C)C[C@H]2OCCCC[C@H](C)Oc3ccc(NC(=O)c4ccccc4)cc3C(=O)N([C@@H](C)CO)C[C@H]2C)cc1 | inactive
C[C@H](CO)N1C[C@H](C)[C@H](CN(C)Cc2ccc(Oc3ccccc3)cc2)Oc2ccc(NC(=O)Nc3ccc(C(F)(F)F)cc3)cc2CC1=O | active
C[C@H](CO)N1C[C@H](C)[C@H](CN(C)C(=O)Nc2ccc(F)cc2)OCCCC[C@H](C)Oc2ccc(NS(=O)(=O)c3ccc(F)cc3)cc2C1=O | inactive
CCO[C@H]1OC(C(=O)N2CCN(Cc3ccc4c(c3)OCO4)CC2)=C[C@@H](c2ccc(C(F)(F)F)cc2)[C@@H]1CCCOC(=O)NCCCCCC(=O)NO | inactive
C[C@H](CO)N1C[C@H](C)[C@@H](CN(C)Cc2ccc(C(=O)Nc3ccccc3N)cc2)Oc2ccc(NC(=O)Nc3ccc(F)cc3)cc2CC1=O | inactive
Cc1cncc2cccc(S(=O)(=O)N3CC[C@H](N(C/C=C/c4ccc(Br)cc4)C/C=C/c4ccc(Br)cc4)C3)c12 | inactive
Cc1ccc(S(=O)(=O)Nc2cccc3c2O[C@H](CN(C)S(=O)(=O)c2cccs2)[C@H](C)CN([C@H](C)CO)C3=O)cc1 | inactive
